Consider 13 compounds from PubChem BioAssay (EPA / NIEHS).

One may read the AC50 as the concentration at which the activity in the assay is half-maximal.

Test [1] can be described thus: ACEA_AR_agonist_AUC_viability: ACEA Biosciences xCELLigence Real-Time Cell Analysis on Androgen Receptor Agonism for Viability (AID 2283775).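 On AC50: viability read 80 hours after compound addition.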 In outline: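 Read-out is area under the impedance curve at 80 h post-dose in 22Rv1 cells, with DMSO as baseline and signal loss taken as reduced viability. Compounds ran in duplicate from 100 uM final.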
Test [2] can be described thus: ACEA_AR_antagonist_AUC_viability: ACEA Biosciences xCELLigence Real-Time Cell Analysis on Androgen Receptor Antagonism for Viability (AID 2283776).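 Further: area under impedance growth curve at 80 h after dosing as viability; hits lower the growth signal relative to DMSO meaning cytotoxicity.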 In outline: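 22Rv1 human prostate cancer cells were seeded on electrode plates, monitored overnight, then exposed to eight 1:4 dilutions from 100 uM final. Impedance-based growth kinetics at 80 h gave an AUC viability endpoint normalized to DMSO.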

The nature of test [3]: ACEA_ER_AUC_viability: ACEA Biosciences xCELLigence Real-Time Cell Analysis on Estrogen Receptor Agonism for Viability (AID 2283782).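 Further: continuous compound exposure with impedance area under curve over 80 h; hit means loss of impedance signal meaning reduced cell growth or viability.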 In outline:
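T-47D human breast cells in phenol red-free RPMI1640 with 10% charcoal-stripped FBS were dosed with an 8-point 1:4 dilution series from 100 uM top final concentration, in duplicate. Impedance-based growth was followed for 80 h; AUC analysed versus DMSO.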

For test [4], the system named is frog Androgen Receptor (AR), gene 399456. As to the kind of experiment: ATG_frAR_XSP1: Attagene TRANS-FACTORIAL Multi-Species (XSP1) HepG2 Assay for frog Androgen Receptor (AR) (AID 2283770).
Test [5] has as its system zebrafish Androgen Receptor (AR), gene 100005148. As to the kind of experiment: ATG_zfAR_XSP1: Attagene TRANS-FACTORIAL Multi-Species (XSP1) HepG2 Assay for zebrafish Androgen Receptor (AR) (AID 2283771). A digest of the protocol: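 HepG2 cells were transiently transfected with a zebrafish AR-GAL4 reporter system and partially stimulated with 3 nM 6-alpha-fluorotestosterone. Reporter mRNA was measured after 24 h dosing by RT-PCR with capillary electrophoresis, and gain-of-signal was fitted relative to DMSO.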

Test [6] relates to zebrafish Estrogen Receptor (ESR2B), gene 317733. As to the kind of experiment: ATG_zfER2b_XSP1: Attagene TRANS-FACTORIAL Multi-Species (XSP1) HepG2 Assay for zebrafish Estrogen Receptor (ESR2B) (AID 2283773). A digest of the protocol:
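HepG2 cells transiently transfected with multiple GAL4-UAS reporter units expressing chimeric zebrafish ER2b-Gal4; 24 h chemical exposure with 3 nM 6-alpha-fluorotestosterone present. Reporter mRNA measured by RT-PCR and capillary electrophoresis; gain of signal fitted versus DMSO.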

For test [7], the system named is frog Estrogen Receptor (ESR2), gene 100174814. As to the kind of experiment: ATG_frER2_XSP1: Attagene TRANS-FACTORIAL Multi-Species (XSP1) HepG2 Assay for frog Estrogen Receptor (ESR2) (AID 2283774). In outline:
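HepG2 cells transiently transfected with GAL4-UAS multiplexed reporter units expressing chimeric NR-Gal4 proteins; reporter mRNA measured 24 h after dosing by RT-PCR, FAM labeling, HpaI digestion and capillary electrophoresis. Gain-of-signal relative to DMSO; 3 nM 6-alpha-fluorotestosterone present.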

Test [8] deals with frog Estrogen Receptor (ESR1), gene 398734. The test can be described thus: ATG_frER1_XSP1: Attagene TRANS-FACTORIAL Multi-Species (XSP1) HepG2 Assay for frog Estrogen Receptor (ESR1) (AID 2283777). In outline:
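Read-out: fluorescent reporter mRNA via RT-PCR, HpaI digestion and capillary electrophoresis, after 24 h chemical exposure of transiently transfected human HepG2 cells expressing exogenous NR-Gal4 chimeras. DMSO served as baseline for positive-direction fitting.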

For test [9], the system named is zebrafish Estrogen Receptor (ESR2A), gene 317734. The test can be described thus: ATG_zfER2a_XSP1: Attagene TRANS-FACTORIAL Multi-Species (XSP1) HepG2 Assay for zebrafish Estrogen Receptor (ESR2A) (AID 2283778). In outline: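 HepG2 cells transiently transfected with multiplexed GAL4-UAS reporter units and chimeric NR-GAL4 receptors; 24 h compound exposure with 3 nM 6-alpha-fluorotestosterone present. Reporter mRNA quantified by RT-PCR and capillary electrophoresis, gain-of-signal fitted relative to DMSO.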

Test [10] addresses chicken Estrogen Receptor (ESR1), ESR1 (gene 396099) (UniProt P06212). As to the kind of experiment: ATG_chERa_XSP1: Attagene TRANS-FACTORIAL Multi-Species (XSP1) HepG2 Assay for chicken Estrogen Receptor (ESR1) (AID 2283779). A digest of the protocol: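 HepG2 cells transiently transfected with multiplexed GAL4-UAS reporter units expressing chimeric NR-Gal4 proteins; 3 nM 6-alpha-fluorotestosterone present. Reporter mRNA measured 24 h after dosing by RT-PCR, FAM labelling, HpaI digest and capillary electrophoresis; gain of signal versus DMSO.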

The subject of test [11] is turtle Estrogen Receptor (ESR1), gene 101933533. As to the kind of experiment: ATG_trERa_XSP1: Attagene TRANS-FACTORIAL Multi-Species (XSP1) HepG2 Assay for turtle Estrogen Receptor (ESR1) (AID 2283781). In outline: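 HepG2 cells transiently transfected with GAL4-UAS reporter units and chimeric NR-Gal4 constructs, dosed for 24 h with 3 nM 6-alpha-fluorotestosterone present. Reporter mRNA was quantified by RT-PCR, fluorescent labelling and capillary electrophoresis, with gain of signal fitted relative to DMSO.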

Test [12] has as its system turtle Androgen Receptor (AR), gene 101947425. The test can be described thus: ATG_trAR_XSP1: Attagene TRANS-FACTORIAL Multi-Species (XSP1) HepG2 Assay for turtle Androgen Receptor (AR) (AID 2283786). A digest of the protocol: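 HepG2 cells transiently transfected with a turtle AR–GAL4 chimera and GAL4-UAS reporter, co-treated with 3 nM 6-alpha-fluorotestosterone for partial stimulation. Reporter mRNA is quantified at 24 h by RT-PCR and capillary electrophoresis, gain-of-signal versus DMSO.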

Test [13] deals with Estrogen receptor beta (Homo sapiens) (UniProt Q92731). As to the kind of experiment: ATG_hERb_XSP1: Attagene TRANS-FACTORIAL Multi-Species (XSP1) HepG2 Assay for human Estrogen Receptor (ESR2) (AID 2283788). In outline: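 Read-out: reporter mRNA induction by RT-PCR, HpaI digestion and capillary electrophoresis fluorescence, fitted in positive direction relative to DMSO baseline. Human liver HepG2 cells expressing ERβ-Gal4 fusion, dosed 24 h, medium containing 3 nM 6-alpha-fluorotestosterone.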

Test [14] deals with zebrafish Estrogen Receptor (ESR1), esr1 (gene 259252) (UniProt P57717). The test can be described thus: ATG_zfER1_XSP1: Attagene TRANS-FACTORIAL Multi-Species (XSP1) HepG2 Assay for zebrafish Estrogen Receptor (ESR1) (AID 2283772). In outline: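 Reporter mRNA induction, gauged via RT-PCR/capillary electrophoresis fluorescence relative to DMSO controls, in HepG2 cells transiently carrying GAL4-UAS reporter units; 24 h dosing.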

Test [15] in a line: STM_H9_NormalizedViability: Cytotoxicity Assessment at 120 hours in the Stemina devTOX quickPredict H9 human embryonic stem cell (hESC)-based Assay (AID 2283784). A digest of the protocol: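 Undifferentiated H9 hESCs kept pluripotent were exposed to compound, with media and chemical replaced every 24h. CellTiter-Fluor protease-substrate fluorescence was background-corrected and normalized per plate to the 0.1% DMSO vehicle; signal loss indicates reduced viability.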

The target of the next test is AR (gene 367) (UniProt P10275). The test can be described thus: ACEA_AR_antagonist_80hr: ACEA Biosciences xCELLigence Real-Time Cell Analysis on Androgen Receptor Antagonism for Proliferation (AID 2283787).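 Further: hits lower the impedance growth signal relative to DMSO.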 A digest of the protocol:
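Impedance readout (RT-CES), 80 h post-dose; loss-of-signal vs DMSO baseline. 22Rv1 cells in assay medium. Compounds: 8-pt 1:4 series, max 100 uM final, up to 0.5% DMSO; n = 2.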

Test [16] deals with GAL4 Transcription Factor (Internal Marker), GAL4 (gene 855828) (UniProt P04386). As to the kind of experiment: ATG_GAL4_XSP1: Attagene TRANS-FACTORIAL Multi-Species (XSP1) HepG2 Assay for GAL4 Transcription Factor (Internal Marker) (AID 2283789). In outline:
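HepG2 cells transiently transfected with multiplexed GAL4-UAS reporter units were exposed for 24 h with 3 nM 6-alpha-fluorotestosterone present. Reporter mRNA was quantified by RT-PCR, FAM labelling, HpaI digestion and capillary electrophoresis; background-control readout, gain-of-signal versus DMSO.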

The nature of test [17]: ATG_M_06_XSP1: Attagene TRANS-FACTORIAL Multi-Species (XSP1) HepG2 Assay for M06 Transcription Factor (Internal Marker) (AID 2283790). In outline:
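Transfected HepG2 multi-reporter system treated 24 h in the presence of 3 nM 6-alpha-fluorotestosterone. The M06 internal marker transcript was quantified by RT-PCR with capillary electrophoresis as a background control, and gain of signal was scored versus DMSO.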

Test [18] has as its target Estrogen receptor (Homo sapiens) (UniProt P03372). As to the kind of experiment: ATG_hERa_XSP1: Attagene TRANS-FACTORIAL Multi-Species (XSP1) HepG2 Assay for human Estrogen Receptor (ESR1) (AID 2283780). A digest of the protocol:
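HepG2 cells transiently transfected with GAL4-UAS reporter units and chimeric NR-Gal4 constructs; 24 h after dosing, reporter mRNA quantified by RT-PCR and capillary electrophoresis. Medium contained 3 nM 6-alpha-fluorotestosterone; activity fitted as gain-of-signal versus DMSO.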

Records with an inconclusive call do not appear. The source made the active and inactive calls. How the source made its calls: active means hit-call score of the fitted dose curve at least 0.9, where 1 is the maximum; inconclusive means response in the unintended direction; inactive means score below 0.9.

Chain of chicken Estrogen Receptor (ESR1), ESR1 (gene 396099) (P06212 whole entry, looked up, the tested form may be a part): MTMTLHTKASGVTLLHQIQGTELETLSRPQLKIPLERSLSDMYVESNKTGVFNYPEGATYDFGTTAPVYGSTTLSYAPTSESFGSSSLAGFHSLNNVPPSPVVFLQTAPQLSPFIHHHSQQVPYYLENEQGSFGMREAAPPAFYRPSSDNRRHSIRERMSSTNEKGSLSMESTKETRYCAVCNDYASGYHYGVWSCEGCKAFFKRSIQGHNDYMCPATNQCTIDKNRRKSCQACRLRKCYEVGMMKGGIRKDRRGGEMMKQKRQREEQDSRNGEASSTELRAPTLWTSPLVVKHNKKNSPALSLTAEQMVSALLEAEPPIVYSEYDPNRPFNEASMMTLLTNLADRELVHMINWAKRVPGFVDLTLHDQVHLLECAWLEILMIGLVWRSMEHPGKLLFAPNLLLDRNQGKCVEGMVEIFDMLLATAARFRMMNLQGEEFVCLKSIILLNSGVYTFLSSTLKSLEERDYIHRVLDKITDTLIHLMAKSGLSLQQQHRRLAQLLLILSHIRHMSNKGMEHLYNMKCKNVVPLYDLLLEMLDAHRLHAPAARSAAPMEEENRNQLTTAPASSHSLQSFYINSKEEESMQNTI
Chain of AR (gene 367) (P10275 whole entry, looked up): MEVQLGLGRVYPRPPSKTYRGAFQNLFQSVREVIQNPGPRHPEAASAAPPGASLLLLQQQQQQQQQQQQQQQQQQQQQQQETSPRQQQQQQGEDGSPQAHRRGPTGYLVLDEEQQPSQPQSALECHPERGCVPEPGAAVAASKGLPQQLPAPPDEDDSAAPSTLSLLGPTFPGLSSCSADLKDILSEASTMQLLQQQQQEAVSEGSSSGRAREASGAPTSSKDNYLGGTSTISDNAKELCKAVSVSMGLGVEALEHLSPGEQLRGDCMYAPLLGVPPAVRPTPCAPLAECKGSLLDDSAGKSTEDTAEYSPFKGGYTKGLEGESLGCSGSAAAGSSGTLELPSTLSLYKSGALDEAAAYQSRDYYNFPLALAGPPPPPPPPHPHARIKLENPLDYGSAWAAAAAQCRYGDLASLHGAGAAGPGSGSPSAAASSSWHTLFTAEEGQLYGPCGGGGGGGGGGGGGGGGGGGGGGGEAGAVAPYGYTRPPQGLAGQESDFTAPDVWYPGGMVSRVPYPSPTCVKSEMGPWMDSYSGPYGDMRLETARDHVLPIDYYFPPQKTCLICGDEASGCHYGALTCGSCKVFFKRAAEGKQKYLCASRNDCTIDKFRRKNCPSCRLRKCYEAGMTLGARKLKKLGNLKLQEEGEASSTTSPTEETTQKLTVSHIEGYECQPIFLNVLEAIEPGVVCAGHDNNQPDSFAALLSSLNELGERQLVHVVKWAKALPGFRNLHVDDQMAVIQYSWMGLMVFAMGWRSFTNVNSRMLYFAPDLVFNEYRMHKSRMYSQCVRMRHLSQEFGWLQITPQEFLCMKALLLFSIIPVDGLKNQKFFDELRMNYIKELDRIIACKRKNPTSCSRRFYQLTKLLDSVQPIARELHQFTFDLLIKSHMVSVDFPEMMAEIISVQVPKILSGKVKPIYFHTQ
Chain of zebrafish Estrogen Receptor (ESR1), esr1 (gene 259252) (P57717 whole entry, looked up, the tested form may be a part): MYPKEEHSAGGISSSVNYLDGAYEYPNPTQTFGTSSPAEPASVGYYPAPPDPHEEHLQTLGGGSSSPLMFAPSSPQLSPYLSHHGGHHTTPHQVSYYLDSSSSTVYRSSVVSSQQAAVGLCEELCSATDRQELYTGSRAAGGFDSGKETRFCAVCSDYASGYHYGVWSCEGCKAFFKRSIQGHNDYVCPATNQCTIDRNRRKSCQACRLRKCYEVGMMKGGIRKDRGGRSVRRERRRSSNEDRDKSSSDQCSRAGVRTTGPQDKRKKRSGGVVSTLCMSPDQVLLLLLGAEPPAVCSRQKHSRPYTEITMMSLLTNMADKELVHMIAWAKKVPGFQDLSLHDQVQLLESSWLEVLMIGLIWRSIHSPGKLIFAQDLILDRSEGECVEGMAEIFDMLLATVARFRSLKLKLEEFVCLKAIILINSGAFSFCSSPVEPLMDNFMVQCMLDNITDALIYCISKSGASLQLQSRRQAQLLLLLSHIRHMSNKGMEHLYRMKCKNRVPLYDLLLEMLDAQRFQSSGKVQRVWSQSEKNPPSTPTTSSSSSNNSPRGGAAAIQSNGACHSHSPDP
Chain of Estrogen receptor (Homo sapiens) (P03372 whole entry, looked up, the tested form may be a part): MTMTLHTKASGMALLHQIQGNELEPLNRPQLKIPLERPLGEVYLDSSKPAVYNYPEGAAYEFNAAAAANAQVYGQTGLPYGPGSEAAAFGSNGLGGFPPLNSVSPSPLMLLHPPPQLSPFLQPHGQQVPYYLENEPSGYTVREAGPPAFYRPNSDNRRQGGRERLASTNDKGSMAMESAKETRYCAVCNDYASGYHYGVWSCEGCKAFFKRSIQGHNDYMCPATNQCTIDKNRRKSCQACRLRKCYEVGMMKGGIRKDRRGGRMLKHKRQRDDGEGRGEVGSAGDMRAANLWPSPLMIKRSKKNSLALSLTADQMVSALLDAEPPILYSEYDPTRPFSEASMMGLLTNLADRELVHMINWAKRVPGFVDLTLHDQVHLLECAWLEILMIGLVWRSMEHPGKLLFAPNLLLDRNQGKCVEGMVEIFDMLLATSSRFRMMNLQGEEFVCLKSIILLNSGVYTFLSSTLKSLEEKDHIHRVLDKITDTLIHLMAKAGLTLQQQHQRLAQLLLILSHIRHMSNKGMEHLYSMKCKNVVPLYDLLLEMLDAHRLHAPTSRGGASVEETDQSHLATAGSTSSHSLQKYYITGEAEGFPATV
Chain of Estrogen receptor beta (Homo sapiens) (Q92731 whole entry, looked up, the tested form may be a part): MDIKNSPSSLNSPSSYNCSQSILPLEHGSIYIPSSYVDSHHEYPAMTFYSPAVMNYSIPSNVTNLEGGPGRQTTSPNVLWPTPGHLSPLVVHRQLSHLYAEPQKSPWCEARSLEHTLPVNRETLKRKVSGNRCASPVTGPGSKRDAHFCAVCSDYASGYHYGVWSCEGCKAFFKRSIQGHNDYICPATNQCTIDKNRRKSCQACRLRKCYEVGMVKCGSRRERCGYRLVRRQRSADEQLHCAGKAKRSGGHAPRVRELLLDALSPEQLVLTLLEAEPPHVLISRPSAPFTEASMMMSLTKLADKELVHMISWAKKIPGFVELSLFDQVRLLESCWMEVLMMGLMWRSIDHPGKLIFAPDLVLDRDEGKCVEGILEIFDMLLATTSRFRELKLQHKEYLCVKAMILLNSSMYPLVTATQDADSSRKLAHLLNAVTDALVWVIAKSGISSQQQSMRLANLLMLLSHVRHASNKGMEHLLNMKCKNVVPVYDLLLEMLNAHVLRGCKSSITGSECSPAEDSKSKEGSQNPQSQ
Chain of GAL4 Transcription Factor (Internal Marker), GAL4 (gene 855828) (P04386 whole entry, looked up, the tested form may be a part): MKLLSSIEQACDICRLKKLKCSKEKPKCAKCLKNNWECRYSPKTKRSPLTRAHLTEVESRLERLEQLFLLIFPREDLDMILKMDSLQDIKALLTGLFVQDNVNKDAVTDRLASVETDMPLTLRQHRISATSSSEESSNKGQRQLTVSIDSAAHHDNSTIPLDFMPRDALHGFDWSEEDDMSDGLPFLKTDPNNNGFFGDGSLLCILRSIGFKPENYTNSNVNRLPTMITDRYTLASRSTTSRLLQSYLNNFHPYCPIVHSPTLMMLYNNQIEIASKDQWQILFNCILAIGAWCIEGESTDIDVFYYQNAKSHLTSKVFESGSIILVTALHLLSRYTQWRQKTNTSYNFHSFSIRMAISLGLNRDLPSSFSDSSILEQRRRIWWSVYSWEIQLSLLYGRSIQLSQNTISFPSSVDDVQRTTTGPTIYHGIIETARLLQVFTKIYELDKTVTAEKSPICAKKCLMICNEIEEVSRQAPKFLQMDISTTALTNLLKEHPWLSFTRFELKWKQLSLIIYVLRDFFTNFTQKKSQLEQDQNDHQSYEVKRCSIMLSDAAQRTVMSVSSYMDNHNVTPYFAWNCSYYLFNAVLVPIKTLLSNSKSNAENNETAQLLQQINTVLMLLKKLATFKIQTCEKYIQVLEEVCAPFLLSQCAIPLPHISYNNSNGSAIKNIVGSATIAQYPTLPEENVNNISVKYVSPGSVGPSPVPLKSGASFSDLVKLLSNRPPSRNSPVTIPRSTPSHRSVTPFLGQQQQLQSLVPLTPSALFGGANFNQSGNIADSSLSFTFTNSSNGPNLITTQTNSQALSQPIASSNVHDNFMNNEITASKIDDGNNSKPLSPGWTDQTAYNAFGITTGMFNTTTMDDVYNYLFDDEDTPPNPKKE

Take `CC(C)(c1ccccc1)c1ccc(O)c(C(C)(C)c2ccccc2)c1`: the AC50 was 10.1 µM (active) in test [1], 12.8 µM (active) in test [2] and 8.68 µM (active) in [3].
On to `[O-][Cl+2]([O-])O`, for which the outcome in test [1], in test [2] and in test [3] was inactive.
For the compound `C[C@]12CCC(=O)C[C@@H]1CC[C@@H]1[C@@H]2CC[C@]2(C)[C@@H](O)CC[C@@H]12`, the AC50 in test [4] was 0.177 µM (active); in test [5] it was 0.0358 µM (active); in [6], 1 µM (active); in test [7], 1.31 µM (active); in test [9], 0.851 µM (active); in [12], 0.168 µM (active). The call in test [8], in [10], in test [11] and in test [13] was inactive.
`NNC(=S)NN`: the call in test [1] and in [2] was inactive.
As for `CC12CC1(C)C(=O)N(c1cc(Cl)cc(Cl)c1)C2=O` (stereo not drawn), the result in test [5], in test [14], in test [1], in test [8], in [9] and in test [3] was inactive. Further, the result in test [15], in test [13], in test [16] and in test [17] was inactive. The AC50 in test [6] was 60.6 µM (active); in test [7] it was 24.7 µM (active); in test [2] it was 81 µM (active); in [10], 100 µM (active); in test [11], 30.9 µM (active); in the test with AR (gene 367), 78.4 µM (active).
In the case of `C=CCc1ccc(OC)cc1`, the compound was called inactive in [1], in [2] and in test [3].
On to `N#CN=C(N)N`, for which the call in test [1] and in test [2] was inactive.
For the compound `CCC(C)(C)c1ccc(O)c(C(C)(C)CC)c1`, the call in test [1] was inactive. For the same compound, the AC50 in test [2] is 47.9 µM (active); in test [3], 14.9 µM (active).
Consider `CC(C)(C)c1cc(O)ccc1O`, for which the compound was called inactive in test [14], in test [8], in test [9] and in [17]. Also, the AC50 in test [6] was 20 µM (active); in [7] it was 22.4 µM (active); in test [1], 90.9 µM (active); in test [2] it was 86.2 µM (active); in [10] it was 8.92 µM (active); in [18] it was 8.75 µM (active). In addition, the AC50 in test [11] was 8.26 µM (active); in [3] it was 9.53 µM (active).
Regarding `COP(=O)(OC)O/C(=C\Cl)c1cc(Cl)c(Cl)cc1Cl`, the AC50 in test [6] was 73.9 µM (active); in [3] it was 58.1 µM (active). The call (in test [1]; in test [10]; in test [18]; with AR (gene 367); in test [17]) was inactive.
As for `CCOP(=S)(OCC)SCSP(=S)(OCC)OCC`, the call in [1] was inactive. In addition, in test [2], the AC50 is 67 µM (active).
As for `O=S(=O)(c1ccc(Cl)cc1)c1ccc(Cl)cc1`, the call in test [1] and in test [2] was inactive.
With `CC(C)C1CCC(Cc2ccc(Cl)cc2)C1(O)Cn1cncn1` (stereo not drawn), in test [1], the outcome was inactive. The AC50 in [2] was 4.94 µM (active); in [3], 19.9 µM (active).
